Results published in the supplement of paper PMC6555819.

Experiments:
Assay in all cases: PBM binding z-score (relative to random genomic background probes); higher = stronger binding; sequences stand for … in GC…GCGATTGACAGCGTAGAATGAAGG
[1] = system: FXR:RXRa (NR concentration 270 nM, RXRa partner concentration 90 nM)
Method in brief: (§1)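 Ligand-free nuclear receptor dimers were bound for 1 h to custom Agilent 4×180K protein-binding microarrays. Detection used antibodies against each partner (one per run). Binding z-scores rest on regression-normalized fluorescence, with random background probes as the reference.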

[2] = system: LXRa:RXRa (NR concentration 270 nM, RXRa partner concentration 90 nM)
Method in brief: as §1

[3] = system: LXRa homodimer (NR concentration 270 nM)
Method in brief: as §1

[4] = system: LXRb:RXRa (NR concentration 270 nM, RXRa partner concentration 90 nM)
Method in brief: as §1

[5] = system: LXRb homodimer (NR concentration 270 nM)
Method in brief: as §1

[6] = system: PPARa:RXRa (NR concentration 270 nM, RXRa partner concentration 90 nM)
Method in brief: as §1

[7] = system: PPARg:RXRa (NR concentration 180 nM, RXRa partner concentration 90 nM)
Method in brief: as §1

[8] = system: PPARg:RXRa 270nM:90nM, anti-RXR (NR concentration 270 nM, RXRa partner concentration 90 nM)
Method in brief: as §1

[9] = system: PPARg:RXRa 30nM:10nM, anti-RXR (NR concentration 30 nM, RXRa partner concentration 10 nM)
Method in brief: as §1

[10] = system: PPARg:RXRa 90nM:30nM, anti-RXR (NR concentration 90 nM, RXRa partner concentration 30 nM)
Method in brief: as §1

[11] = system: PPARg:RXRa DBDmut IVT, anti-RXR (DBD mutation: RXRa K156A/R161A, NR concentration 270 nM, RXRa partner concentration 90 nM)
Method in brief: as §1

[12] = system: PPARg:RXRa IVT, anti-PPARg (NR concentration 270 nM, RXRa partner concentration 90 nM)
Method in brief: as §1

[13] = system: PPARg DBDmut:RXRa IVT, anti-PPARg (DBD mutation: PPARg1 K132A/R137A, NR concentration 270 nM, RXRa partner concentration 90 nM)
Method in brief: as §1

[14] = system: PPARg DBDmut IVT, anti-PPARg (DBD mutation: PPARg1 K132A/R137A, NR concentration 270 nM)
Method in brief: as §1

[15] = system: PPARg homodimer (NR concentration 180 nM)
Method in brief: as §1

[16] = system: PXR:RXRa (NR concentration 270 nM, RXRa partner concentration 90 nM)
Method in brief: as §1

[17] = system: PXR homodimer (NR concentration 270 nM)
Method in brief: as §1

[18] = system: RARa:RXR (NR concentration 270 nM, RXRa partner concentration 90 nM)
Method in brief: as §1

[19] = system: RARa homodimer (NR concentration 270 nM)
Method in brief: as §1

[20] = system: RARb:RXRa (NR concentration 270 nM, RXRa partner concentration 90 nM)
Method in brief: as §1

| Sequence | PBM binding z-score [1] | PBM binding z-score [2] | PBM binding z-score [3] | PBM binding z-score [4] | PBM binding z-score [5] | PBM binding z-score [6] | PBM binding z-score [7] | PBM binding z-score [8] | PBM binding z-score [9] | PBM binding z-score [10] | PBM binding z-score [11] | PBM binding z-score [12] | PBM binding z-score [13] | PBM binding z-score [14] | PBM binding z-score [15] | PBM binding z-score [16] | PBM binding z-score [17] | PBM binding z-score [18] | PBM binding z-score [19] | PBM binding z-score [20] |
| --- | --- | --- | --- | --- | --- | --- | --- | --- | --- | --- | --- | --- | --- | --- | --- | --- | --- | --- | --- | --- |
| GCGACTGGGGCAAAGCTGGTTACCATAAGGTTGG | -0.489 | -0.411 | -0.621 | -0.147 | -0.966 | 0.78 | 0.929 | 1.26 | -0.311 | 0.816 | 4.32 | 3.14 | -0.175 | -0.912 | -0.562 | -0.523 | -0.799 | -0.0421 | -0.562 | 0.598 |
| GCATATAGGTAATACAAGGTGAAATTCCGATTGT | 1.74 | 2.2 | 0.342 | 0.712 | -0.117 | 1.67 | 1.51 | 0.952 | 0.515 | 0.795 | 3.71 | 2.81 | 0.826 | 1.54 | 0.323 | 0.55 | 0.0431 | 1.17 | 0.97 | 0.349 |
| ACTCGGAGCACAAAGGTCAGAGCTACGCCAGTGA | 3.44 | 3.72 | 1.25 | 3.11 | 0.00562 | 4.38 | 5.58 | 6.38 | 4.55 | 6.24 | 0.735 | 2.74 | -0.286 | -0.435 | 2.92 | 3.62 | 0.191 | 4.5 | 0.544 | 4.29 |
| TAGCCTAGGTCATGGGCGAGTATACCACGCGAAC | 4.42 | 3.43 | 0.0703 | 2.28 | -0.329 | 4.15 | 3.46 | 3.42 | 0.67 | 2.09 | 1.54 | 3.26 | 0.096 | -0.639 | 0.74 | 1.53 | -0.407 | 2.3 | -0.782 | 3.91 |
| CCTATTAGTTGACCCTAAGGGCAACCGAAGCTCG | 4.38 | 3.57 | 1.02 | 3.56 | 1.04 | 4.53 | 1.6 | 3.34 | 0.981 | 2.19 | 0.775 | 1.82 | 0.412 | 0.556 | 3.19 | 4.25 | 1.16 | 4.62 | 2.32 | 2.93 |
| AGTCAAAGCTCAGGACGAGGTAACGTAAAGCACG | -0.244 | -0.551 | -0.393 | -0.561 | -0.87 | -0.301 | 0.722 | -0.305 | -0.133 | -0.117 | -0.71 | -0.0403 | -0.126 | -0.455 | 0.053 | -0.435 | -0.405 | 0.159 | -0.547 | -0.0865 |
| CAAACTAGGTCAAGGTCAAGGTCGGTTTGTGCCA | 6.47 | 5.41 | 3.72 | 4.28 | 0.954 | 6 | 9.57 | 7.87 | 6.34 | 8.36 | 8.6 | 8.73 | 2.59 | 1.56 | 5.52 | 5.33 | 2.34 | 5.61 | 2.92 | 5.2 |
| CCAGACAGGTGAGAAGGTAACTAAGCCTCGATTA | -0.00461 | 0.0397 | -0.256 | -0.0609 | -0.426 | 0.532 | 0.439 | 0.258 | -0.00796 | -0.013 | 0.948 | 0.601 | -0.627 | -0.192 | 0.387 | -0.327 | 0.346 | -0.102 | 0.36 | 0.585 |
| CGAACTAGGTCATCCAGGACAGTGAATACATTGA | 4.28 | 2.79 | 0.603 | 2.04 | 0.134 | 4.91 | 7.69 | 6.5 | 4.15 | 6.05 | 8.1 | 8.47 | 3.54 | 2.16 | 1.36 | 2.06 | 1.61 | 2.38 | 0.896 | 3.91 |
| GCTTGTAGATCAAGGTTAATAAAGACTAAGCTAA | -0.0696 | 2.14 | -0.45 | 0.661 | -0.608 | 1 | 1.29 | 2.36 | 0.581 | 1.78 | 1.14 | 0.996 | -0.734 | 0.456 | -0.133 | 0.16 | 0.327 | 0.282 | 0.0284 | 0.519 |
| CCTACTGGGCCACGAAAGGTCATTTATTCAGTGA | 3.85 | 5.32 | 6.04 | 4.6 | 1.31 | 4.47 | 4.58 | 4.66 | 1.87 | 4.02 | 5.5 | 5.64 | -0.2 | -0.0827 | 2.68 | 5.07 | 2.29 | 4.64 | 1.05 | 3.78 |
| CGTCCAAGGTCCGAGAGGTCAGTGAATGCCGAGT | 2.4 | 1.89 | 1.06 | 1.86 | -0.631 | 2.26 | -0.135 | 0.688 | -0.759 | -0.083 | -0.0478 | 0.0193 | -1.25 | -0.955 | 2.31 | 3.19 | 1.56 | 2.87 | 0.494 | 3.23 |
| ACTAGCAGGCCAAGGGTCACTAAAGATTAGTCCG | 2.25 | 3.51 | -0.00755 | 2.66 | -0.174 | 4.34 | 8.06 | 7.21 | 6.64 | 7.61 | 1.3 | 3.86 | 0.0188 | -0.44 | 2 | 3 | -0.139 | 3.97 | 0.15 | 3.42 |
| CAAACTAGGTGACGAAAGGTCAAAGTCGAATGAC | 5.48 | 6.5 | 5.58 | 5.5 | 2.04 | 6.16 | 8.73 | 7.47 | 4.53 | 7.2 | 8.02 | 7.93 | 1.7 | 2.14 | 4.87 | 5.93 | 1.38 | 6.62 | 1.88 | 4.82 |
